Data published in PubChem BioAssay.
The source made the active and inactive calls.

Assays:
[1] = optical density shifts of acrAB sulA E. coli – strain DRC41, OD650, 48 h, E. coli filamentation inducer project, primary screen (AID 1152); conditions: higher = more signal, called active from +8 up or from −8 down;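 note: E. coli MC1000 strain DRC41 lacking acrAB efflux pump and sulA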
[2] = probe aLefty1 binding on compound microarray – biochemical, small-molecule microarray, 635/667 nm fluorescence, primary screen (AID 1153); conditions: higher = more signal;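 note: score merges spot fluorescence with signal-to-noise ratio from the scanned slide images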
[3] = plasmodial surface anion channel blockers, osmotic lysis – cell-based, P. falciparum Indochina, OD700, 1 h, primary screen (AID 1154); conditions: P. falciparum Indochina infected RBC osmotic lysis, higher = more signal, called active from +8 up or from −8 down
[4] = plasmodial surface anion channel blockers, osmotic lysis – cell-based, P. falciparum Indochina, OD700, 2 h, primary screen (AID 1155);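 note: lysis reports solute entry through the parasite surface anion channel PSAC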; conditions: P. falciparum Indochina infected erythrocytes, higher = more signal, called active from +8 up or from −8 down
[5] = changes in parasitized red cell lysis, either direction – P. falciparum Indochina, OD700, 3 h, PSAC antagonist project, primary screen (AID 1156); conditions: P. falciparum-infected erythrocytes, osmotic lysis, higher = more signal, called active from +8 up or from −8 down
[6] = plasmodial surface anion channel blockers, osmotic lysis – cell-based, P. falciparum Indochina, OD700, 18 h, primary screen (AID 1157); conditions: P. falciparum Indochina infected erythrocytes, osmotic lysis OD700, 18 h; higher = more signal, called active from +8 up or from −8 down
[7] = S6 kinase pathway phospho-S6 level changes – cell-based, A549, cytoblot, luminescence, serum-stimulated, primary screen (AID 1158); conditions: 5 h, higher = more signal;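 note: serum-stimulated A549 lung adenocarcinoma cells; signal is phosphorylated S6 detected by cytoblot immunostaining with HRP secondary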
[8] = biological target: NADPH oxidase 2 (Homo sapiens) (UniProt P04839); assay: compounds shifting NOX2 Amplex Red fluorescence – cell-based, HEK293-NOX2, PMA-stimulated, NOX inhibitor project, primary screen (AID 1159); conditions: 45 min, higher = more signal, called active from +8 up or from −8 down; note: test concentration not given here
[9] = biological target: NADPH oxidase 4 (Homo sapiens) (UniProt Q9NPH5); assay: compounds shifting NOX4 Amplex Red fluorescence – cell-based, HEK293-NOX4, tetracycline-induced, NOX inhibitor project, primary screen (AID 1160); conditions: HEK293-NOX4, Amplex Red H2O2 fluorescence, 45 min; higher = more signal, called active from +8 up or from −8 down
[10] = biological target: NADPH oxidase 5 (Homo sapiens) (UniProt Q96PH1); assay: compounds shifting NOX5 Amplex Red fluorescence – cell-based, HEK293-NOX5, NOX inhibitor project, primary screen (AID 1161); conditions: HEK293-NOX5, ionomycin, 45 min, higher = more signal
[11] = compound effects on lung adenocarcinoma cell viability – A549, calcein-AM fluorescence, 48 h, basal, profiling panel (AID 1162); conditions: higher = more signal; note: test concentration not given here
[12] = compound effects on differentiated 3T3-L1 adipocyte viability – cell-based, 3T3-L1 adipocytes, calcein-AM fluorescence, 48 h, basal, profiling panel (AID 1163); conditions: 3T3-L1 adipocytes viability, higher = more signal; note: test concentration not given here
[13] = compound effects on hepatocellular carcinoma cell viability – HepG2, calcein-AM fluorescence, 48 h, basal, profiling panel (AID 1164); conditions: higher = more signal; note: test concentration not given here
[14] = compound effects on multiple myeloma cell viability – MM1S, calcein-AM fluorescence, 48 h, basal, profiling panel (AID 1165); conditions: higher = more signal; note: test concentration not given here
[15] = calcein-AM signal in unstimulated myeloma cells – cell-based, calcein-AM fluorescence, 48 h, PK04 Diversity Set, profiling panel (AID 1166); conditions: RPMI8226 myeloma viability, higher = more signal;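 note: cells grown under basal conditions without added stimulus; test concentration not given here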
[16] = JC-1 mitochondrial signal, unstimulated HepG2 cells – cell-based, JC-1 fluorescence, 24 h, 100 nL compound, profiling panel (AID 1167); conditions: HepG2 mitochondrial potential, higher = more signal; note: test concentration not given here
[17] = JC-1 mitochondrial signal, unstimulated adipocytes – cell-based, JC-1 fluorescence, 3T3-L1 adipocytes, 24 h, 100 nL compound, profiling panel (AID 1168); conditions: JC-1 mitochondrial fluorescence, higher = more signal, called active from +8 up or from −8 down; note: test concentration not given here
[18] = JC-1 mitochondrial signal, unstimulated myeloma cells – cell-based, JC-1 fluorescence, RPMI8226, 24 h, 100 nL compound, profiling panel (AID 1169); conditions: JC-1 mitochondrial potential fluorescence, higher = more signal; note: test concentration not given here
[19] = JC-1 mitochondrial signal, unstimulated MM1S myeloma – cell-based, JC-1 fluorescence, 24 h, 100 nL compound, profiling panel (AID 1170); conditions: MM1S mitochondrial potential, higher = more signal; note: test concentration not given here
[20] = resazurin metabolic signal in A549 cells – cell-based, resazurin fluorescence, 24 h, PK04 Diversity Set, profiling panel (AID 1171); conditions: A549 viability, higher = more signal, called active from +8 up or from −8 down; note: test concentration not given here

Sequence of NADPH oxidase 2 (Homo sapiens) (P04839 whole entry, looked up): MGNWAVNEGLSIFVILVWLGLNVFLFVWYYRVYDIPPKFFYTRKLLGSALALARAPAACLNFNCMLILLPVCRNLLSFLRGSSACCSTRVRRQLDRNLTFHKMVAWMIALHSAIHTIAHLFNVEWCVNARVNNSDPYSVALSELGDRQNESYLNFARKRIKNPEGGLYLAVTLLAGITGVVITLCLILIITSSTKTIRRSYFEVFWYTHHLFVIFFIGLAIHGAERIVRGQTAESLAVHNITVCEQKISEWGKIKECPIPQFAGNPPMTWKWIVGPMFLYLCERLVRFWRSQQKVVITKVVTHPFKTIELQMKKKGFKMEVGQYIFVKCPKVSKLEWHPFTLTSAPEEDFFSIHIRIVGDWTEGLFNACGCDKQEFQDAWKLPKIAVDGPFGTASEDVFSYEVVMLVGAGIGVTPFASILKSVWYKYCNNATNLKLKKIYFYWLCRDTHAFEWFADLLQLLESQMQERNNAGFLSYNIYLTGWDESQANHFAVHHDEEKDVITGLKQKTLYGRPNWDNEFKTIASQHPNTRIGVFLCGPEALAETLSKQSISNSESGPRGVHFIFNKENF
Sequence of NADPH oxidase 4 (Homo sapiens) (Q9NPH5 whole entry, looked up): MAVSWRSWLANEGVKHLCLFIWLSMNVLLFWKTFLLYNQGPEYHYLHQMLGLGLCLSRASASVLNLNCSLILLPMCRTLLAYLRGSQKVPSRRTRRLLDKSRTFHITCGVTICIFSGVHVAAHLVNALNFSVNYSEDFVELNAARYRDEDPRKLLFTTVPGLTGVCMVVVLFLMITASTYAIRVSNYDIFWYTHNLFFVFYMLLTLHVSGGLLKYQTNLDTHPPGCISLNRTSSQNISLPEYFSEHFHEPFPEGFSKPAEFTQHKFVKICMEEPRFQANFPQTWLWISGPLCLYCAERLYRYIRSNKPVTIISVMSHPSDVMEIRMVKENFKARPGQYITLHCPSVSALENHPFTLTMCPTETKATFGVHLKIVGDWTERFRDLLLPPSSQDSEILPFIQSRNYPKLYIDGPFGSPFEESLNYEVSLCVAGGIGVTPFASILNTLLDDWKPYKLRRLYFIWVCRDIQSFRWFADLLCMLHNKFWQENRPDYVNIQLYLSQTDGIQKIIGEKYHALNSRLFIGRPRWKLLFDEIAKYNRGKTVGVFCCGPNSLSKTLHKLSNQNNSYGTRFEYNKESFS
Sequence of NADPH oxidase 5 (Homo sapiens) (Q96PH1 whole entry, looked up): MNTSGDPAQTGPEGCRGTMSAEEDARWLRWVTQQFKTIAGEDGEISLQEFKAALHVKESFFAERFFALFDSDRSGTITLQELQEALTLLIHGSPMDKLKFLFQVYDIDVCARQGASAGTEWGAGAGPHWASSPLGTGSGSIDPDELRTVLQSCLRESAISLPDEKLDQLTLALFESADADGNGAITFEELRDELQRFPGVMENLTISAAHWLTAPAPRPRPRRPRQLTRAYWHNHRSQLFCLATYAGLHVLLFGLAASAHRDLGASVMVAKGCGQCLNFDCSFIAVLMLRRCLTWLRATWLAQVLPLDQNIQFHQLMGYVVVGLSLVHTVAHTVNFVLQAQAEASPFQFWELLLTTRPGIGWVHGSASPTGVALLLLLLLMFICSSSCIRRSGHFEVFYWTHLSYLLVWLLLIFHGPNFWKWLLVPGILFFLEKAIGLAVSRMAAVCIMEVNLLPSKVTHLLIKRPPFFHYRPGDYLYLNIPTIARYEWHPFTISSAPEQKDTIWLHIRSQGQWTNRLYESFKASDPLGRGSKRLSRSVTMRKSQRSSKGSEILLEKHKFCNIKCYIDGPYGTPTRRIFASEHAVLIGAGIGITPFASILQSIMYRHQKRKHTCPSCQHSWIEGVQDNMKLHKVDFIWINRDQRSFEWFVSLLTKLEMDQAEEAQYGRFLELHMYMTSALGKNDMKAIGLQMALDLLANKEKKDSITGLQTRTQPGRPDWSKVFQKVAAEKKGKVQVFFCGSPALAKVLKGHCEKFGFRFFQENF

| SMILES | z-score [1] | composite z-score [2] | z-score [3] | z-score [4] | z-score [5] | z-score [6] | z-score [7] | z-score [8] | z-score [9] | z-score [10] | z-score [11] | z-score [12] | z-score [13] | z-score [14] | z-score [15] | z-score [16] | z-score [17] | z-score [18] | z-score [19] | z-score [20] |
| --- | --- | --- | --- | --- | --- | --- | --- | --- | --- | --- | --- | --- | --- | --- | --- | --- | --- | --- | --- | --- |
| COC(=O)[C@@]1(Cc2ccccc2)[C@H]2c3cc(C(=O)N(C)C)n(Cc4cc(C)n(C)n4)c3C[C@H]2CN1C(=O)c1ccccc1 | -1.85 (inactive) | 0.33 | 1.11 (inactive) | 0.234 (inactive) | 0.452 (inactive) | 0.396 (inactive) | 0.251 | 0.904 (inactive) | -0.925 (inactive) | -2.11 | -0.997 | 0.461 | 0.0271 | -0.47 | -0.965 | 1.17 | -1.24 (inactive) | -0.0807 | 0.0916 | -0.236 (inactive) |
| CC1CC/C=C\[C@H]2OC34C=CCN(Cc5ccccc5)C(=O)[C@H]3N(CCCCCO)C(=O)[C@@H]4C2C(=O)O1 (stereo not given in full) | -0.94 (inactive) | -0.326 | -0.365 (inactive) | -0.0369 (inactive) | -0.692 (inactive) | -0.0374 (inactive) | -0.689 | 0.852 (inactive) | -0.14 (inactive) | 1.34 | 0.482 | 0.449 | -0.069 | 1.51 | 0.599 | 0.647 | -0.478 (inactive) | -0.514 | 1.12 | 0.374 (inactive) |
| COc1cc(C(O)C2C=CC3C(=O)N(c4ccccc4)C(=O)C3N2Nc2ccc(C#N)cc2)cc(OC)c1OC (stereo not given) | -1.64 (inactive) | 0.233 | 24 (active) | 7.24 (inactive) | 0.86 (inactive) | 1.76 (inactive) | -1.15 | -2.04 (inactive) | -5.26 (inactive) | -5.34 | -1.26 | 0.0434 | -0.272 | 0.0375 | -0.269 | -1.36 | -1.51 (inactive) | 0.433 | -0.314 | -0.404 (inactive) |
| [N-]=[N+]=NCc1ccccc1C[C@@]1(C(=O)NCC(O)CO)N=C(c2ccc(OCCCO)cc2)O[C@@H]1c1ccccc1CN=[N+]=[N-] (stereo not given in full) | 0.19 (inactive) | 0.455 | 27.4 (active) | 14.6 (active) | 0.029 (inactive) | 2.24 (inactive) | -0.324 | 0.266 (inactive) | 1.54 (inactive) | 2.31 | -1.05 | 0.208 | -0.0726 | -1.4 | -2.2 | -0.382 | -1.04 (inactive) | -0.762 | -0.737 | -0.2 (inactive) |
| CC(C)N1C(=O)[C@@]2(c3ccc([N+](=O)[O-])cc3)CC(=O)N(CC34CC5CC(CC(C5)C3)C4)[C@@H]2c2ccc(CO)cc21 | 0.0258 (inactive) | 1.04 | 0.297 (inactive) | 0.328 (inactive) | 0.0625 (inactive) | 0.131 (inactive) | -0.561 | 0.306 (inactive) | -0.0646 (inactive) | 0.607 | 0.192 | -1.22 | 1.36 | 0.496 | 0.13 | 0.396 | 0.888 (inactive) | -0.361 | -0.512 | -0.695 (inactive) |
| C[C@]1(C(=O)NCc2ccccc2)c2ccccc2C(=O)N(Cc2ccc(OC(F)(F)F)cc2)[C@H]1c1ccc(CO)cc1 | 1.17 (inactive) | -0.142 | 3.54 (inactive) | -0.18 (inactive) | -0.495 (inactive) | -0.779 (inactive) | 0.843 | -0.944 (inactive) | -1.33 (inactive) | -0.499 | 1.84 | 1.12 | 1 | 0.318 | 0.346 | 3.56 | 0.777 (inactive) | -0.584 | -0.0466 | 1.46 (inactive) |
| COCCOC(=O)N1C(=O)[C@@]2(c3cc(C#CC4(O)CCCCCC4)ccc31)[C@H](C(=O)N1CCCCCCC1)[C@H]1C(=O)O[C@H](c3ccccc3)[C@H](c3ccccc3)N1[C@@H]2c1ccccc1OCCO | 0.139 (inactive) | 2.53 | 1.04 (inactive) | 1.53 (inactive) | 1.05 (inactive) | 1.07 (inactive) | 0.535 | 0.528 (inactive) | -0.409 (inactive) | 1.29 | 0.424 | 1.64 | 0.504 | -0.658 | -1.87 | -0.679 | 0.656 (inactive) | -0.658 | -0.987 | -1.1 (inactive) |
| CC(C)(C)OC(=O)CC[C@]1(C(=O)N2CCCCC2)N=C(c2ccc(OCCCO)cc2)O[C@H]1c1ccccc1N=[N+]=[N-] | 1.66 (inactive) | 0.19 | 32.1 (active) | 28.8 (active) | 2.17 (inactive) | 7.7 (inactive) | -0.167 | -3.53 (inactive) | 0.976 (inactive) | -1.46 | 1.12 | 0.768 | 0.63 | -2.03 | -0.99 | 1.18 | 1.92 (inactive) | -0.862 | -0.715 | -0.0762 (inactive) |
| O=C1OCCC=C[C@H]2OC34C=CCN(Cc5ccccc5)C(=O)[C@H]3N(CCCCCO)C(=O)[C@@H]4C12 (stereo not given in full) | 1.8 (inactive) | 0.282 | 1.77 (inactive) | 0.18 (inactive) | 2.12 (inactive) | 0.551 (inactive) | 0.469 | 1.39 (inactive) | 0.701 (inactive) | 1.38 | 0.412 | -0.0568 | 0.889 | 1.81 | 0.593 | 0.756 | 0.498 (inactive) | 0.231 | -0.967 | 0.872 (inactive) |
